Pf Dd2 inh: inhibitors of Plasmodium falciparum Dd2 growth; actives 2.3% (n = 94,000); activity change, % at 10 µM; P. falciparum Dd2 growth, SYBR Green, 72 h; hits give low values; in the data active = activity change below about -80%
Tcruzi prolif: blocks T. cruzi growth in NIH3T3 culture; T. cruzi beta-gal in NIH3T3, GalScreen luminescence, 90 h; AID 624255; inhibition, % at 8.34 µM; actives 5.9% (n = 77,000);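 active = mean inhibition above about 93%, with at least 55% of replicates each passing it, limit read from the data, passing the limit was not always enough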
C diff HTS: inhibitors of Clostridium difficile growth | Clostridium difficile clinical isolate growth, OD600, 24 h; hits give low values | growth activity, negative = inhibition, % at 16 µg/mL (by protocol) | actives 0.25% (n = 86,000);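 active = mean growth activity at or below -80% and every replicate also at or below -80%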
Of the large screens only hits and unclear results are named; the others gave an inactive call. The list is not random: actives were taken first. Their share in the collection is about 6.8%.

COc1ccc2c3c([nH]c2c1)[C@H](CO)N(Cc1cc(F)ccc1F)CC31CCN(C(=O)C2CCC2)CC1	Pf Dd2 inh -88 (no result: Tcruzi prolif)
COc1ccc2c3c(n(C)c2c1)[C@@H](CO)N(C(=O)C1CCCC1)CC31CCN(C(=O)c2ccncc2)CC1	none (no result: Tcruzi prolif)
CN(C)CC#Cc1ccc([C@H]2[C@@H](CO)N3CCCCN(CC4CCOCC4)C[C@H]23)cc1	none
C[C@@H]1CN([C@@H](C)CO)C(=O)Cc2cc(NC(=O)CCCCCC(=O)Nc3ccccc3N)ccc2O[C@@H]1CN(C)S(=O)(=O)c1ccc(Cl)cc1	none (no result: C diff HTS)
Cc1noc(C)c1NC(=O)Nc1ccc2c(c1)C(=O)N([C@H](C)CO)C[C@@H](C)[C@H](CN(C)Cc1ccc3c(c1)OCO3)OCCCC[C@@H](C)O2	none
COc1ccc2c3c([nH]c2c1)[C@@H](CO)N(Cc1cc(F)ccc1F)CC31CN(C(C)=O)C1	none (no result: Tcruzi prolif)
C[C@@H]1CN([C@H](C)CO)C(=O)c2cccc(NC(=O)Nc3cccc4ccccc34)c2O[C@@H]1CN(C)Cc1ccc(C(=O)Nc2ccccc2N)cc1	Pf Dd2 inh -92 (no result: Tcruzi prolif)
O=C(C1CCCC1)N1CC(=O)N2[C@@H](CO)[C@@H](c3ccc(C#CCc4ccccc4)cc3)[C@@H]2C1	none (no result: Tcruzi prolif)
C[C@@H]1CN([C@@H](C)CO)C(=O)c2cccc(NC(=O)Nc3ccccc3)c2O[C@@H]1CN(C)Cc1ccc(C(=O)Nc2ccccc2N)cc1	Pf Dd2 inh -94
CO[C@H]1CN(C)C(=O)c2cc(NS(=O)(=O)c3ccccc3F)ccc2OC[C@H](C)NC[C@@H]1C	none (no result: C diff HTS)
C[C@H]1CN([C@@H](C)CO)C(=O)Cc2cc(NS(=O)(=O)c3ccccc3)ccc2O[C@H]1CN(C)Cc1ccncc1	none
C[C@@H]1CN([C@@H](C)CO)S(=O)(=O)c2ccc(C#CCC3CCCC3)cc2O[C@@H]1CN(C)C(=O)CN(C)C	none
C[C@@H]1CN([C@H](C)CO)C(=O)c2cc(NC(=O)C3CC3)ccc2O[C@H]1CN(C)Cc1ccccc1	none
C[C@H]1CN([C@@H](C)CO)C(=O)c2ccccc2-c2ccccc2CO[C@H]1CN(C)S(=O)(=O)c1ccc(Cl)cc1	Pf Dd2 inh -83
C[C@@H]1CCCCO[C@@H](CN(C)Cc2ccc(C(=O)Nc3ccccc3N)cc2)[C@@H](C)CN([C@H](C)CO)C(=O)c2cc(NC(=O)c3ccncc3)ccc2O1	Pf Dd2 inh -85 (no result: Tcruzi prolif)
CC(=O)N1[C@@H]2c3cccc(=O)n3C[C@@H]2[C@@H](CO)[C@@H]1C(=O)NCc1ccccc1F	none (no result: Pf Dd2 inh)
CC(C)CC#Cc1ccc([C@@H]2[C@@H](CO)N3CCCCN(C(=O)c4ccc5c(c4)OCO5)C[C@@H]23)cc1	none
COc1cccc(CN2CC3(CCN(CC4CCOCC4)CC3)c3c([nH]c4cc(OC)ccc34)[C@@H]2CO)c1	none (no result: Tcruzi prolif)
COc1cccc(-c2ccc3c(c2)[C@@H]2[C@@H](CCN2C(=O)Nc2ccccc2OC)[C@@H](CO)N3C)c1	C diff HTS -97
COc1ccc(C#Cc2ccc3c(c2)O[C@H](CN(C)C(=O)Nc2cccc(OC)c2)[C@@H](C)CN([C@H](C)CO)S3(=O)=O)cc1	Pf Dd2 inh -81 (no result: C diff HTS)
C[C@@H]1CCCCO[C@@H](CN(C)C(=O)C2CCCCC2)[C@@H](C)CN([C@@H](C)CO)C(=O)c2cc(NC(=O)C3CCCCC3)ccc2O1	Pf Dd2 inh -85
CCCNC(=O)N1C[C@@H](O)COC[C@H]2O[C@H](CC(=O)NCc3ccc(Cl)c(Cl)c3)CC[C@@H]21	none
CCC(=O)N1CC2(C1)[C@@H](c1ccc(-c3cccc(OC)c3)cc1)[C@@H](CO)N2C(C)=O	Pf Dd2 inh -90 (no result: Tcruzi prolif)
C[C@@H]1CCCCO[C@@H](CN(C)Cc2ccc(C(=O)Nc3ccccc3N)cc2)[C@@H](C)CN([C@H](C)CO)C(=O)c2cc(NC(=O)c3ccccc3)ccc2O1	Pf Dd2 inh -84 (no result: Tcruzi prolif)
C[C@@H]1CN([C@@H](C)CO)C(=O)c2cccc(NC(=O)Nc3ccc4c(c3)OCO4)c2O[C@@H]1CN(C)S(=O)(=O)c1cn(C)cn1	none
Cc1ccc(-c2ccc3c(c2)O[C@H](CN(C)Cc2cccnc2)[C@H](C)CN([C@H](C)CO)S3(=O)=O)cc1	none
C[C@H](O)C#Cc1ccc2c(c1)O[C@H](CN(C)Cc1ccncc1)[C@H](C)CN([C@@H](C)CO)S2(=O)=O	none
C[C@H]1CN([C@@H](C)CO)C(=O)c2c(c3ccccc3n2C)-c2ccccc2CO[C@H]1CN(C)S(=O)(=O)c1ccc([N+](=O)[O-])cc1	Pf Dd2 inh -89 (no result: Tcruzi prolif)
COc1ccc2c3c([nH]c2c1)[C@H](CO)N(Cc1cccc(F)c1)CC31CN(C(C)=O)C1	none (no result: Tcruzi prolif)
CN1c2ccc(Br)cc2[C@@H]2[C@@H](CCN2C(=O)Nc2cc(F)ccc2F)[C@@H]1CO	none
N#C[C@H]1[C@@H](c2ccc(C3=CCCCC3)cc2)[C@H](CO)N1C(=O)c1ccccn1	none
O=C(C[C@@H]1C[C@H]2c3cc(NC(=O)CC4CC4)ccc3O[C@H]2[C@H](CO)O1)NCc1ccc(Cl)cc1	none (no result: C diff HTS)
Cc1noc(C)c1S(=O)(=O)Nc1ccc2c(c1)C(=O)N([C@@H](C)CO)C[C@H](C)[C@H](CN(C)C(=O)NC1CCCCC1)OCCCC[C@H](C)O2	none
COc1cccc(CN2CC3(CCN(CC4CC4)CC3)c3c([nH]c4cc(OC)ccc34)[C@H]2CO)c1	Pf Dd2 inh -92 (no result: Tcruzi prolif)
C[C@@H](O)C#Cc1ccc([C@H]2[C@@H](CO)N3CCCCN(C(=O)c4ccc5c(c4)OCO5)C[C@@H]23)cc1	none
C/C=C/c1ccc2c(c1)O[C@H](CN(C)C(=O)c1ccccc1)[C@@H](C)CN([C@H](C)CO)S2(=O)=O	none (no result: Tcruzi prolif)
CO[C@H]1CN(C)C(=O)c2cc(NS(C)(=O)=O)ccc2OC[C@@H](C)N(Cc2cccnc2)C[C@@H]1C	none (no result: Pf Dd2 inh, C diff HTS)
C[C@@H]1CN([C@@H](C)CO)C(=O)c2cccc(NC(=O)Nc3ccc(C(F)(F)F)cc3)c2O[C@H]1CN(C)Cc1ccc(C(F)(F)F)cc1	none
CO[C@H]1CN(C)C(=O)c2ccc(NS(=O)(=O)CC(F)(F)F)cc2OC[C@@H](C)N(Cc2nccs2)C[C@H]1C	Pf Dd2 inh -87.6 (no result: C diff HTS)
C[C@@H]1CCCCO[C@@H](CN(C)C(=O)Nc2ccc3c(c2)OCO3)[C@@H](C)CN([C@@H](C)CO)C(=O)c2cc(NC(=O)Nc3ccc(F)cc3)ccc2O1	Pf Dd2 inh -83
COc1ccccc1C#Cc1ccc([C@H]2[C@H]3CN(C(=O)C4CCC4)CCCCN3[C@H]2CO)cc1	none
CCCN(C)C[C@H]1OCCCC[C@H](C)Oc2ccc(NC(=O)Nc3cccc4ccccc34)cc2C(=O)N([C@@H](C)CO)C[C@H]1C	Pf Dd2 inh -91
C[C@@H]1CN([C@@H](C)CO)C(=O)Cc2cc(NS(C)(=O)=O)ccc2O[C@H]1CN(C)Cc1ccc(C(F)(F)F)cc1	none
CO[C@@H]1CN(C)C(=O)c2cc(NC(=O)Nc3ccc(Cl)cc3)ccc2OC[C@H](C)N(C(=O)Nc2c(C)noc2C)C[C@@H]1C	none
CCCNC(=O)N1[C@H](CO)[C@@H](c2ccccc2)[C@@H]1CNC(=O)c1cccc(F)c1	none
CC(C)(C)[S@](=O)N1Cc2cc(C(=O)N3CCOCC3)nc(-c3cccc(Br)c3)c2[C@@H]1CCO	none (no result: Tcruzi prolif)
